Where “and” joins values, the source holds several entries; their conditions need not be identical. Equal values may be shown once. Inconclusive results are not listed. More than one record can exist for a structure, and the calls need not agree. Calls of active or inactive are those of the source. How the source made its calls: active means hit-call score of the fitted dose curve at least 0.9, where 1 is the maximum; inconclusive means response in the unintended direction; inactive means score below 0.9.
Key:
[1] = tested on: frog Androgen Receptor (AR), gene 399456; assay: ATG_frAR_XSP1: Attagene TRANS-FACTORIAL Multi-Species (XSP1) HepG2 Assay for frog Androgen Receptor (AR) (AID 2283770)
Procedure: ATG_XSP1_multi-species_TRANS is a cell-based, multiplexed assay created by modifying the existing Attagene TRANS-FACTORIAL system to include a panel of nuclear receptors from some or all the following species: human (Homo sapiens), mouse (Mus musculus), frog (Xenopus laevis), zebrafish (Danio rerio), chicken (Gallus gallus), and turtle (Chrysemys picta). The ECOTOX-FACTORIAL format uses HepG2, a human liver cell line, with measurements taken at 24 hours after chemical dosing in a 24-well plate. Xsp1 included 3 nM 6-alpha-fluorotestosterone to partially stimulate the androgen receptor.ATG_frAR_XSP1 is one of 29 assay components measured or calculated from the ATG_XSP1_multi-species_TRANS assay. It is designed to make measurements of mRNA induction, a form of inducible reporter, as detected with fluorescence intensity signals by Reverse transcription polymerase chain reaction (RT-PCR) and Capillary electrophoresis technology.The assay endpoint ATG_frAR_XSP1 was analyzed in the positive analysis fitting direction relative to DMSO as the negative control and baseline of activity. […] Furthermore, this assay endpoint can be referred to as a primary readout, because this assay has produced multiple assay endpoints where this one serves a reporter gene function. […]

[2] = biological target: zebrafish Estrogen Receptor (ESR1), esr1 (gene 259252) (UniProt P57717); assay: ATG_zfER1_XSP1: Attagene TRANS-FACTORIAL Multi-Species (XSP1) HepG2 Assay for zebrafish Estrogen Receptor (ESR1) (AID 2283772)
zebrafish Estrogen Receptor (ESR1), esr1 (gene 259252), sequence (P57717 whole entry, looked up, the tested form may be a part): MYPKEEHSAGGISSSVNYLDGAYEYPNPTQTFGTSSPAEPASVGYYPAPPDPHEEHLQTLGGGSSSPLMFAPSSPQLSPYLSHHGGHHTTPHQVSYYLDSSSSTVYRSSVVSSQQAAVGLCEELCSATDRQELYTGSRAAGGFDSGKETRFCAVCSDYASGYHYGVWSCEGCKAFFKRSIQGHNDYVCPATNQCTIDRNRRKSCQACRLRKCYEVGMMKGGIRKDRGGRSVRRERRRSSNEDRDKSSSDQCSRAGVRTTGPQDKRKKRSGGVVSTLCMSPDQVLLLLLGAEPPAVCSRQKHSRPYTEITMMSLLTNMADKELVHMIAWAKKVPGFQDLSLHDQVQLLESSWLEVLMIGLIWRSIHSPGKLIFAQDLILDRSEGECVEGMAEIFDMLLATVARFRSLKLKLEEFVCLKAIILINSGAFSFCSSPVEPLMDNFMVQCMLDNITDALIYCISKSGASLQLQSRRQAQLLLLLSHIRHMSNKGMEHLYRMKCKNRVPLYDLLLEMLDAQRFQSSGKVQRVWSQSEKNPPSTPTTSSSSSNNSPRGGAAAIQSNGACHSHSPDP
Procedure, shortened: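 HepG2 cells were transiently transfected with multiplexed GAL4-UAS reporter units driven by chimeric NR-GAL4 proteins, dosed for 24 h with 3 nM 6-alpha-fluorotestosterone present, and reporter mRNA quantified by RT-PCR and capillary electrophoresis versus DMSO.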

[3] = tested on: zebrafish Estrogen Receptor (ESR2B), gene 317733; assay: ATG_zfER2b_XSP1: Attagene TRANS-FACTORIAL Multi-Species (XSP1) HepG2 Assay for zebrafish Estrogen Receptor (ESR2B) (AID 2283773)
Procedure, shortened: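 HepG2 cells transiently transfected with multiple GAL4-UAS reporter units expressing chimeric zebrafish ER2b-Gal4; 24 h chemical exposure with 3 nM 6-alpha-fluorotestosterone present. Reporter mRNA measured by RT-PCR and capillary electrophoresis; gain of signal fitted versus DMSO.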

[4] = ACEA_AR_agonist_AUC_viability: ACEA Biosciences xCELLigence Real-Time Cell Analysis on Androgen Receptor Agonism for Viability (AID 2283775);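 on AC50: viability read 80 hours after compound addition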
Procedure, shortened: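 Read-out is area under the impedance curve at 80 h post-dose in 22Rv1 cells, with DMSO as baseline and signal loss taken as reduced viability. Compounds ran in duplicate from 100 uM final.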

[5] = ACEA_AR_antagonist_AUC_viability: ACEA Biosciences xCELLigence Real-Time Cell Analysis on Androgen Receptor Antagonism for Viability (AID 2283776);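 further: 22Rv1 human prostate cancer cells growing on impedance electrode plates; area under impedance growth curve at 80 h after dosing as viability; hits lower the growth signal relative to DMSO meaning cytotoxicity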
Procedure, shortened: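 22Rv1 prostate cells, continuous dosing up to 100 uM final (0.5% DMSO max), duplicate plates. Growth measured by impedance; AUC at 80 h, loss of signal vs DMSO.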

[6] = tested on: frog Estrogen Receptor (ESR1), gene 398734; assay: ATG_frER1_XSP1: Attagene TRANS-FACTORIAL Multi-Species (XSP1) HepG2 Assay for frog Estrogen Receptor (ESR1) (AID 2283777)
Procedure, shortened: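 Read-out: fluorescent reporter mRNA via RT-PCR, HpaI digestion and capillary electrophoresis, after 24 h chemical exposure of transiently transfected human HepG2 cells expressing exogenous NR-Gal4 chimeras. DMSO served as baseline for positive-direction fitting.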

[7] = biological target: Estrogen receptor (Homo sapiens) (UniProt P03372); assay: ATG_hERa_XSP1: Attagene TRANS-FACTORIAL Multi-Species (XSP1) HepG2 Assay for human Estrogen Receptor (ESR1) (AID 2283780)
Estrogen receptor (Homo sapiens), sequence (P03372 whole entry, looked up, the tested form may be a part): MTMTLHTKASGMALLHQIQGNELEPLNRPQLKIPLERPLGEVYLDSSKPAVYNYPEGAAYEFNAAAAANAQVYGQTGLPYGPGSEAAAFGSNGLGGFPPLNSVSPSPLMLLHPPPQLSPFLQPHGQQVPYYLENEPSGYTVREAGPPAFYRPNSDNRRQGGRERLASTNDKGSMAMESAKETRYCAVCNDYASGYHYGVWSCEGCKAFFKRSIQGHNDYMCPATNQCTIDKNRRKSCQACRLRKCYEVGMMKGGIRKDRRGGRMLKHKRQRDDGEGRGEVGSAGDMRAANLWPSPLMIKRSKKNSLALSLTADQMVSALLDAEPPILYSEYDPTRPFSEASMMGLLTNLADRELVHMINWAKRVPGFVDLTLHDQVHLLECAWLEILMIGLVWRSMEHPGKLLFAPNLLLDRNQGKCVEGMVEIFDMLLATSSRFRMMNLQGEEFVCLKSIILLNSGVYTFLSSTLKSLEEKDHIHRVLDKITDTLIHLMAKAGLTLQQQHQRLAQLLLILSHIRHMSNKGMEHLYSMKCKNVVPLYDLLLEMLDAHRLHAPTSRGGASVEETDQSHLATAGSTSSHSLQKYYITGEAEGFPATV
Procedure, shortened: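 HepG2 cells transiently transfected with GAL4-UAS reporter units and chimeric NR-Gal4 constructs; 24 h after dosing, reporter mRNA quantified by RT-PCR and capillary electrophoresis. Medium contained 3 nM 6-alpha-fluorotestosterone; activity fitted as gain-of-signal versus DMSO.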

[8] = tested on: turtle Estrogen Receptor (ESR1), gene 101933533; assay: ATG_trERa_XSP1: Attagene TRANS-FACTORIAL Multi-Species (XSP1) HepG2 Assay for turtle Estrogen Receptor (ESR1) (AID 2283781)
Procedure, shortened: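 HepG2 cells transiently transfected with GAL4-UAS reporter units and chimeric NR-Gal4 constructs, dosed for 24 h with 3 nM 6-alpha-fluorotestosterone present. Reporter mRNA was quantified by RT-PCR, fluorescent labelling and capillary electrophoresis, with gain of signal fitted relative to DMSO.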

[9] = ACEA_ER_AUC_viability: ACEA Biosciences xCELLigence Real-Time Cell Analysis on Estrogen Receptor Agonism for Viability (AID 2283782);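 further: continuous compound exposure with impedance area under curve over 80 h; hit means loss of impedance signal meaning reduced cell growth or viability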
Procedure, shortened: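 T-47D human breast cells in phenol red-free RPMI1640 with 10% charcoal-stripped FBS were dosed with an 8-point 1:4 dilution series from 100 uM top final concentration, in duplicate. Impedance-based growth was followed for 80 h; AUC analysed versus DMSO.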

[10] = STM_H9_NormalizedViability: Cytotoxicity Assessment at 120 hours in the Stemina devTOX quickPredict H9 human embryonic stem cell (hESC)-based Assay (AID 2283784)
Procedure, shortened: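 Chemicals are tested blinded on H9 human embryonic stem cells in the pluripotent state, with medium exchanged daily. After background correction, fluorescence from CellTiter-Fluor is scaled against 0.1% DMSO wells, and decreases are scored.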

[11] = tested on: turtle Androgen Receptor (AR), gene 101947425; assay: ATG_trAR_XSP1: Attagene TRANS-FACTORIAL Multi-Species (XSP1) HepG2 Assay for turtle Androgen Receptor (AR) (AID 2283786)
Procedure, shortened: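 HepG2 cells transiently transfected with a turtle AR–GAL4 chimera and GAL4-UAS reporter, co-treated with 3 nM 6-alpha-fluorotestosterone for partial stimulation. Reporter mRNA is quantified at 24 h by RT-PCR and capillary electrophoresis, gain-of-signal versus DMSO.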

[12] = biological target: Estrogen receptor beta (Homo sapiens) (UniProt Q92731); assay: ATG_hERb_XSP1: Attagene TRANS-FACTORIAL Multi-Species (XSP1) HepG2 Assay for human Estrogen Receptor (ESR2) (AID 2283788)
Estrogen receptor beta (Homo sapiens), sequence (Q92731 whole entry, looked up, the tested form may be a part): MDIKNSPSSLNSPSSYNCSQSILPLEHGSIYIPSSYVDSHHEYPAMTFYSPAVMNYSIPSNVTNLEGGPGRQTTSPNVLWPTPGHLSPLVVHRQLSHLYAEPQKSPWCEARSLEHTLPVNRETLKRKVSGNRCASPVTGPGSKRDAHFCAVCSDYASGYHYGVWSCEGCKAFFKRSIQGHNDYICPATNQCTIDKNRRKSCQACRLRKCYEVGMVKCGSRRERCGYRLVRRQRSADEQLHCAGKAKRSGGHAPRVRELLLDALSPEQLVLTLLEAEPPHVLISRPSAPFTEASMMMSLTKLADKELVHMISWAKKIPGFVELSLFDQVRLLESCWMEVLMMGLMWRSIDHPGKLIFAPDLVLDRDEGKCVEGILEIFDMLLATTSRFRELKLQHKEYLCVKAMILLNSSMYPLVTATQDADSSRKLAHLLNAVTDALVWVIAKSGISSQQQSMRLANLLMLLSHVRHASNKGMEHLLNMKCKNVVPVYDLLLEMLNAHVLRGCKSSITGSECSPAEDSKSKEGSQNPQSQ
Procedure, shortened: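 Read-out: reporter mRNA induction by RT-PCR, HpaI digestion and capillary electrophoresis fluorescence, fitted in positive direction relative to DMSO baseline. Human liver HepG2 cells expressing ERβ-Gal4 fusion, dosed 24 h, medium containing 3 nM 6-alpha-fluorotestosterone.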

[13] = ATG_M_06_XSP1: Attagene TRANS-FACTORIAL Multi-Species (XSP1) HepG2 Assay for M06 Transcription Factor (Internal Marker) (AID 2283790)
Procedure, shortened: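 Transfected HepG2 multi-reporter system treated 24 h in the presence of 3 nM 6-alpha-fluorotestosterone. The M06 internal marker transcript was quantified by RT-PCR with capillary electrophoresis as a background control, and gain of signal was scored versus DMSO.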

[14] = ATG_M_61_XSP1: Attagene TRANS-FACTORIAL Multi-Species (XSP1) HepG2 Assay for M61 Transcription Factor (Internal Marker) (AID 2283797)
Procedure, shortened: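 HepG2 cells transiently transfected with multiplexed GAL4-driven reporter units, dosed 24 h with 3 nM 6-alpha-fluorotestosterone present. Reporter mRNA quantified by RT-PCR, 6-FAM labelling, HpaI digestion and capillary electrophoresis; internal-marker background control, gain of signal versus DMSO.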

[15] = tested on: zebrafish Estrogen Receptor (ESR2A), gene 317734; assay: ATG_zfER2a_XSP1: Attagene TRANS-FACTORIAL Multi-Species (XSP1) HepG2 Assay for zebrafish Estrogen Receptor (ESR2A) (AID 2283778)
Procedure, shortened: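 HepG2 cells transiently transfected with multiplexed GAL4-UAS reporter units and chimeric NR-GAL4 receptors; 24 h compound exposure with 3 nM 6-alpha-fluorotestosterone present. Reporter mRNA quantified by RT-PCR and capillary electrophoresis, gain-of-signal fitted relative to DMSO.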

[16] = tested on: chicken Androgen Receptor (AR), gene 422165; assay: ATG_chAR_XSP1: Attagene TRANS-FACTORIAL Multi-Species (XSP1) HepG2 Assay for chicken Androgen Receptor (AR) (AID 2283768)
Procedure, shortened: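 HepG2 cells transiently transfected with multiplexed GAL4-UAS reporter units expressing chimeric chicken AR-Gal4; 3 nM 6-alpha-fluorotestosterone for partial AR stimulation; 24 h after dosing, reporter mRNA by RT-PCR and capillary electrophoresis, gain-of-signal versus DMSO.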

[17] = tested on: zebrafish Androgen Receptor (AR), gene 100005148; assay: ATG_zfAR_XSP1: Attagene TRANS-FACTORIAL Multi-Species (XSP1) HepG2 Assay for zebrafish Androgen Receptor (AR) (AID 2283771)
Procedure, shortened: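 HepG2 cells were transiently transfected with a zebrafish AR-GAL4 reporter system and partially stimulated with 3 nM 6-alpha-fluorotestosterone. Reporter mRNA was measured after 24 h dosing by RT-PCR with capillary electrophoresis, and gain-of-signal was fitted relative to DMSO.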

[18] = biological target: GAL4 Transcription Factor (Internal Marker), GAL4 (gene 855828) (UniProt P04386); assay: ATG_GAL4_XSP1: Attagene TRANS-FACTORIAL Multi-Species (XSP1) HepG2 Assay for GAL4 Transcription Factor (Internal Marker) (AID 2283789)
GAL4 Transcription Factor (Internal Marker), GAL4 (gene 855828), sequence (P04386 whole entry, looked up, the tested form may be a part): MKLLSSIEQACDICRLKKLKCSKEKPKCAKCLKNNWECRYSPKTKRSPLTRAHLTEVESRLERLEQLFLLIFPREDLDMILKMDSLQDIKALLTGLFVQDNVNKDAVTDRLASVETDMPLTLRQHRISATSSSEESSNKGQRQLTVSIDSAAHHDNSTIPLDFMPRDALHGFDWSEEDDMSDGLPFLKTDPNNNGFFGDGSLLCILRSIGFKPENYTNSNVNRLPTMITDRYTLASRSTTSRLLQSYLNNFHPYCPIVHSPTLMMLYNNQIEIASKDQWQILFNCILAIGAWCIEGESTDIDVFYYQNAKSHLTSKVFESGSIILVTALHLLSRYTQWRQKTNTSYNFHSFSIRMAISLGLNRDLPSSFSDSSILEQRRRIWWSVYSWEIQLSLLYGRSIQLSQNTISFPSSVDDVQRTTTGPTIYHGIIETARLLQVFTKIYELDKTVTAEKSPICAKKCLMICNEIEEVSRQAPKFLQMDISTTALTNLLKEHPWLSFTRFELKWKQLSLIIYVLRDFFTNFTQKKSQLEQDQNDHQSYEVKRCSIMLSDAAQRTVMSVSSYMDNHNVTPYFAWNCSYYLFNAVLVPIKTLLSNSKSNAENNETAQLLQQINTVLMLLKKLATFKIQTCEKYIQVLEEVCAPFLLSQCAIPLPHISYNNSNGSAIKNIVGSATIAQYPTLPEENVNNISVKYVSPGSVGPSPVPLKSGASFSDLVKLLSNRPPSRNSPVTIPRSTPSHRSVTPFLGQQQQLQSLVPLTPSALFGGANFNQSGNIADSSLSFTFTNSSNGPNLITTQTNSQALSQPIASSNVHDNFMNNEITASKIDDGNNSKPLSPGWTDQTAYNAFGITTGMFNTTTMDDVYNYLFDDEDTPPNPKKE
Procedure, shortened: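 HepG2 cells transiently transfected with multiplexed GAL4-UAS reporter units were exposed for 24 h with 3 nM 6-alpha-fluorotestosterone present. Reporter mRNA was quantified by RT-PCR, FAM labelling, HpaI digestion and capillary electrophoresis; background-control readout, gain-of-signal versus DMSO.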

Measured: AC50

C#CCOS(=O)OC1CCCCC1Oc1ccc(C(C)(C)C)cc1 (stereo not drawn)
active: [1] 2.11 µM | [2] 166 µM | [3] 80.1 µM | [4] 44.7 µM | [5] 21.7 µM | [7] 5.29 µM | [8] 44.3 µM | [9] 87.4 µM | [10] 3.86 µM | [11] 1.6 µM | [12] 24.2 µM
inactive: [6] | [13] | [14]

CON(C)C(=O)Nc1ccc(Cl)c(Cl)c1
inactive: [2] | [4] | [5] | [15] | [9] | [10] | [13] | [14]
active: [3] 35.9 µM | [5] 15.8 µM | [6] 10.4 µM | [7] 9.61 µM | [8] 26.7 µM

CCCN(CCC)c1c([N+](=O)[O-])cc(S(N)(=O)=O)cc1[N+](=O)[O-]
active: [16] 59.5 µM | [3] 14.2 µM | [6] 12.7 µM | [15] 33.4 µM | [7] 13.2 µM | [8] 33.4 µM | [9] 24 µM and 82.5 µM and 21.4 µM | [12] 14.8 µM | [18] 49.1 µM
inactive: [17] | [2] | [9] | [11] | [13] | [14]

Cc1c(F)c(F)c(COC(=O)C2C(/C=C(\Cl)C(F)(F)F)C2(C)C)c(F)c1F (stereo not drawn)
active: [5] 30.6 µM
inactive: [4]

CCCCC(CC)COC(=O)c1ccccc1C(=O)OCC(CC)CCCC (stereo not drawn)
active: [3] 16.1 µM | [4] 50 µM | [5] 61.8 µM
inactive: [17] | [6] | [7] | [8] | [9] | [10] | [13] | [14]

COc1ccc(C(c2ccc(OC)cc2)C(Cl)(Cl)Cl)cc1
active: [3] 1.08 µM | [4] 80.8 µM | [5] 76.7 µM | [6] 0.368 µM | [7] 0.821 µM | [8] 1.32 µM | [9] 88.6 µM
inactive: [17] | [2] | [15] | [12] | [18] | [13] | [14]

C=CC1(C)OC(=O)N(c2cc(Cl)cc(Cl)c2)C1=O (stereo not drawn)
active: [3] 168 µM | [4] 38.5 µM | [5] 83.7 µM | [7] 100 µM | [8] 100 µM
not listed: [1] | [2] | [11] | [16]
inactive: all other assays above

COP(=S)(OC)Oc1nc(Cl)c(Cl)cc1Cl
active: [16] 3.31 µM | [1] 5.58 µM | [3] 46.6 µM | [6] 31 µM | [7] 27.1 µM | [8] 27.9 µM | [9] 79 µM | [11] 25.3 µM | [12] 27.1 µM
inactive: [2] | [4] | [13] | [14]

Oc1ccccc1-c1ccccc1
inactive: [4]
active: [4] 50 µM | [5] 48.6 µM | [9] 78 µM

COC(=O)C=C(C)OP(=O)(OC)OC
active: [4] 29.8 µM | [5] 19 µM

CC(C)Oc1cc(-n2nc(C(C)(C)C)oc2=O)c(Cl)cc1Cl
active: [16] 18 µM | [3] 29.6 µM | [4] 50 µM | [5] 50 µM | [6] 7.92 µM | [7] 6.88 µM | [8] 20.8 µM | [9] 81.9 µM | [12] 100 µM
inactive: [17] | [2] | [15] | [11] | [18] | [13] | [14]

CCOP(=S)(OCC)SCn1c(=O)oc2cc(Cl)ccc21
inactive: [13] | [14]
active: [3] 24.5 µM | [4] 91.5 µM | [5] 76.9 µM

COP(N)(=O)SC (stereo not drawn)
inactive: [4] | [5]

COc1cnc(OC)n2nc(NS(=O)(=O)c3c(OCC(F)F)cccc3C(F)(F)F)nc12
inactive: [4] | [5]

COC(=O)C(C)Oc1ccc(Oc2ccc(Cl)cc2Cl)cc1 (stereo not drawn)
active: [4] 50 µM | [5] 50 µM

CCCCOC(=O)c1ccccc1C(=O)OCCCC
inactive: [16] | [6] | [8] | [9] | [18]
active: [3] 24.6 µM | [4] 77.2 µM | [5] 66.1 µM | [7] 19.9 µM | [9] 78.3 µM | [10] 50 µM

N#CC(CCc1ccc(Cl)cc1)(Cn1cncn1)c1ccccc1 (stereo not drawn)
active: [4] 50 µM | [5] 25.7 µM

OC(c1ccc(Cl)cc1)(c1cncnc1)c1ccccc1Cl (stereo not drawn)
inactive: [17] | [9] | [10]
active: [2] 26.4 µM | [3] 8.4 µM | [4] 72 µM | [5] 67.8 µM | [15] 4.49 µM | [7] 2.22 µM | [8] 2.12 µM | [12] 1.98 µM

Source: PubChem BioAssay (EPA / NIEHS)
